Sampled rows, rich in hits. Any-hit rate of the full collection: about 14%.
USP30 block = inhibitors of human USP30 deubiquitinase | Q70CQ3 | purified USP30, Ub-rhodamine cleavage fluorescence | inhibition, % at 25 µM | 47,000 compounds, 5.3% hits
USP28 inh = human USP28 deubiquitinase inhibition; Q96RU2; purified USP28, Ub-rhodamine cleavage fluorescence, 30 min; inhibition, % at 25 µM; 47,000 compounds, 3% hits; AID 1645857
USP17 inh = inhibitors of human USP17 deubiquitinase; 47,000 compounds, 6.5% hits; purified USP17, Ub-rhodamine cleavage fluorescence, 3 h; A8MUK1; inhibition, % at 50 µM
USP8 block = human USP8 deubiquitinase inhibition | P40818 | purified USP8, Ub-rhodamine cleavage fluorescence, 30 min | inhibition, % at 20 µM | 47,000 compounds, 4.2% hits
The depositor's hits bear a star; nt = no result shown. No stated cut-off is given here; in the data, active means inhibition above about 30%; inactive means the rest.

SMILES | USP30 block | USP28 inh | USP17 inh | USP8 block
O=C(Nc1ccccc1)c1ccc2c(c1)CC(c1ccccc1)OC2=O (stereo not given) | 17 | 5 | 74* | 32*
O=C(Cc1ccc(Cl)cc1)Nc1cc(-c2ccccn2)no1 | 5 | 1 | 40* | 6
c1cc(-c2noc(C3CCCO3)n2)ccc1-c1csc(C2CC2)n1 (stereo not given) | -27 | 40* | 3 | 5
COCCN1C(=O)c2ccccc2C(C(=O)NCc2ccccc2OC)C12CCCC2 (stereo not given) | -16 | -6 | -11 | 6
CN(C)C(=O)N1CCC2(CC(=O)N(c3ccc4c(c3)OCCO4)C2)C1 (stereo not given) | 4 | -1 | -7 | -62
COc1ccccc1NC(=O)N1CCn2cccc2C1c1cccs1 (stereo not given) | -99 | -18 | -26 | -131
CCN(CC)C(=O)[C@@]1(c2ccccc2)C[C@H]1COc1ccc(C)cc1 | 29 | 25 | 30* | 20
c1ccc(CCNc2nc(-c3ccccc3)no2)cc1 | 23 | 26 | 11 | 21
CC(=O)NC(Cc1ccccc1F)C(=O)NC1CCN(c2nnnn2-c2ccccc2)CC1 (stereo not given) | -2 | -9 | -5 | 0
O=C(CNc1ccc(F)c(Cl)c1)Nc1ccc2c(c1)OCCO2 | 12 | 64* | 17 | 28
CC(C)c1nc2sc3c(NC4CCCCC4)ncnc3c2c2c1CCC2 | -3 | 1 | 1 | -1
CC(C)c1cc(Nc2ccc(O)cc2)n2nc(-c3cccnc3)nc2n1 | 18 | 4 | 19 | 17
O=C(Cc1cccs1)Nc1nnc(SCc2ccc([N+](=O)[O-])cc2)s1 | -176 | 10 | -4 | 0
Cc1nc2nc(SCc3nc4ccccc4n3C)[nH]c2cc1Br | -178 | -26 | 53* | -15
O=C(Nc1cccc(S(=O)(=O)N2CCCC2)c1)c1ccc(N2CCOCC2)c([N+](=O)[O-])c1 | 23 | 41* | 8 | 0
O=C(O)c1cccnc1N1CCCC1c1ccccc1 (stereo not given) | -16 | -7 | 4 | 47*
COc1ccccc1CC(NC(C)=O)C(=O)NC1CCN(c2c(Cc3ccccc3)c(C)nc3ncnn23)CC1 (stereo not given) | 2 | -3 | -5 | -4
Cc1ccc(C(=O)Nc2c(C(=O)N3CCN(c4ccccc4)CC3)[nH]c3ccccc23)cc1 | 0 | 13 | 34* | 0
Cc1ccc(CNC(=O)c2cc(=O)nc3sc(N4CCCCCC4)nn23)cc1 | 31* | 17 | 4 | 14
O=C(CCCn1c(=O)c2ccccc2n(Cc2cc(=O)n3ccccc3n2)c1=O)NCc1ccco1 | -4 | -1 | -2 | -19
CCOc1ccccc1C(=O)Nc1cc(N2CCCS2(=O)=O)ccc1C | 29 | 32* | 14 | 9
Cc1oc(-c2ccccc2)nc1Cn1c(=O)n(C(C)C)c(=O)c2ccccc21 | 29 | 8 | 13 | 19
Cn1c(CCC(=O)NCc2cc(F)cc(F)c2)nc2ccccc2c1=O | -15 | -8 | 0 | 15
O=C(O)c1ccccc1Cc1nc2scc(-c3ccccc3)c2c(=O)[nH]1 | 7 | 7 | 14 | 31*
COC(=O)c1cc2c(ccn2-c2ccc(F)cc2)n1CC(=O)NC1CCCCC1 | 14 | 6 | 9 | 34*
SMILES | USP30 block | USP28 inh | USP17 inh | USP8 block
COc1ccc(CN2C[C@@H]3C[C@]3(c3ccccc3)C(=O)c3ncccc32)cc1 | -108 | -7 | 60* | 84*
CNC(=O)C1CN(C(=O)c2ccc(F)c(F)c2)CC12CCCC2 (stereo not given) | -1 | -13 | 5 | 5
COc1ccc(S(=O)(=O)N(Cc2ccco2)Cc2cc3ccccc3[nH]c2=O)cc1 | 42* | 28 | 11 | -16
COc1cccc2cc(C(=O)Nc3ccc4c(c3)OCCO4)oc12 | 1 | 51* | 1 | 0
Cc1ccc(CN2CCCn3nc(C(=O)NCc4ccccc4C)cc3C2=O)cc1 | 52* | 9 | 50* | 14
Cc1ccc(C(=O)Cn2c(=O)n(C(C)C)c3nc(-c4ccco4)nc(C(N)=O)c32)c(C)c1 | -242 | -38 | -10 | 40*
CN(C)C(=O)n1c(C(=O)N2CCN(c3ccncc3)CC2)cc2c1c1ccccc1n2C | 1 | -1 | 4 | 5
CC1CCN(c2ccc3nnc(CCC(=O)NCCN4CCCC4)n3n2)CC1 | -23 | -12 | -17 | -9
